Reference: PubChem BioAssay (EPA / NIEHS)
More than one record can exist for a structure, and the calls need not agree. Calls of active or inactive are those of the source. How the source made its calls: active means hit-call score of the fitted dose curve at least 0.9, where 1 is the maximum; inactive means score below 0.9.

How the values were obtained:
[1] = read-out: Plasminogen activator inhibitor-1 (PAI1), SERPINE1 (gene 5054); assay: BSK_MyoF_PAI1: BioMAP Diversity Plus: MyoF Assay for Plasminogen activator inhibitor-1 (PAI1) Biomarker Activity (AID 2284256); settings: primary human lung fibroblasts
Method in brief: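 MyoF lung fibroblasts, human primary; compound 24 h; PAI-1 ELISA; positive-direction fit vs DMSO baseline; parallel SRB total-protein staining for cytotoxicity.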

[2] = read-out: Interleukin-8 (IL8), CXCL8 (gene 3576); assay: BSK_MyoF_IL8: BioMAP Diversity Plus: MyoF Assay for Interleukin-8 (IL8) Biomarker Activity (AID 2284261); settings: primary human lung fibroblasts
Method in brief: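 Lung fibroblasts (human primary) → chemical exposure → 24 h → IL-8 measured by ELISA. Signal increase scored versus DMSO control.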

Decorin, DCN (gene 1634) = assay: BSK_MyoF_Decorin: BioMAP Diversity Plus: MyoF Assay for Decorin Biomarker Activity (AID 2284265); settings: primary human lung fibroblasts
Method in brief: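 ELISA readout of decorin, 24 h post-dosing; primary human lung fibroblast (MyoF) culture; gain-of-signal fit vs DMSO baseline.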

[3] = BSK_MyoF_SRB: Viability Assessment in the BioMAP Diversity Plus: MyoF Assay (AID 2284267); settings: primary human lung fibroblasts;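 further: total protein by SRB absorbance in parallel cultures as cytotoxicity measure; cells assessed 24 h after compound addition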
Method in brief: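 Confluent human lung fibroblasts were exposed to test chemicals for 24 h. Parallel wells were then fixed in 10% TCA, stained with 0.1% sulforhodamine B and measured at 560 nm. DMSO served as baseline for curve fitting.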

[4] = read-out: Matrix Metallopeptidase 1 (MMP1), MMP1 (gene 4312); assay: BSK_MyoF_MMP1: BioMAP Diversity Plus: MyoF Assay for Matrix Metallopeptidase 1 (MMP1) Biomarker Activity (AID 2284268); settings: primary human lung fibroblasts
Method in brief: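 Cells: human lung fibroblasts. Exposure: 24 h chemical dosing. Detection: ELISA for MMP1. Analysis: upward fitting against DMSO negative control.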

[5] = read-out: TIMP metallopeptidase inhibitor 1 (TIMP1), TIMP1 (gene 7076); assay: BSK_MyoF_TIMP1: BioMAP Diversity Plus: MyoF Assay for TIMP metallopeptidase inhibitor 1 (TIMP1) Biomarker Activity (AID 2284269); settings: primary human lung fibroblasts
Method in brief: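 TIMP-1 levels were determined by ELISA in human lung fibroblasts treated for 24 h. DMSO served as negative control and baseline for upward curve fitting.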

[6] = read-out: Interferon-inducible T-cell alpha chemoattractant (ITAC), CXCL11 (gene 6373); assay: BSK_hDFCGF_ITAC: BioMAP Diversity Plus: hDFCGF Assay for Interferon-inducible T-cell alpha chemoattractant (ITAC) Biomarker Activity (AID 2284251); settings: primary human foreskin fibroblasts
Method in brief: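 Chemical dosing of primary human foreskin fibroblast cultures preceded ELISA measurement of I-TAC at 24 h. Response was analysed in the positive direction using DMSO as baseline, while parallel SRB staining measured cytotoxicity.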

[7] = read-out: Plasminogen activator inhibitor-1 (PAI1), SERPINE1 (gene 5054); assay: BSK_KF3CT_PAI1: BioMAP Diversity Plus: KF3CT Assay for Plasminogen activator inhibitor-1 (PAI1) Biomarker Activity (AID 2284252); settings: primary human keratinocytes with fibroblasts
Method in brief: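 Cells (human keratinocytes co-cultured with foreskin fibroblasts) are exposed to test chemical for 24 h. PAI-1 is then measured by ELISA and analysed for signal gain against DMSO.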

[8] = read-out: Interleukin-8 (IL8), CXCL8 (gene 3576); assay: BSK_KF3CT_IL8: BioMAP Diversity Plus: KF3CT Assay for Interleukin-8 (IL8) Biomarker Activity (AID 2284254); settings: primary human keratinocytes with fibroblasts
Method in brief: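 IL-8 read-out: ELISA, 24 h post-dose, human skin primary co-culture (keratinocytes + foreskin fibroblasts). DMSO = baseline; positive-direction fit.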

[9] = read-out: Intercellular Adhesion Molecule 1 (ICAM1), ICAM1 (gene 3383); assay: BSK_BE3C_ICAM1: BioMAP Diversity Plus: BE3C Assay for Intercellular Adhesion Molecule 1 (ICAM1) Biomarker Activity (AID 2284278); settings: primary human bronchial epithelial cells;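 further: cell-surface ICAM-1 protein level quantified by ELISA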
Method in brief: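 Here, ICAM-1 levels on confluent human bronchial epithelial primary cells are read by ELISA at 24 h after chemical dosing. Parallel SRB staining (0.1% after 10% TCA fixation, 560 nm) checks cytotoxicity.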

[10] = read-out: Interferon-inducible T-cell alpha chemoattractant (ITAC), CXCL11 (gene 6373); assay: BSK_BE3C_ITAC: BioMAP Diversity Plus: BE3C Assay for Interferon-inducible T-cell alpha chemoattractant (ITAC) Biomarker Activity (AID 2284279); settings: primary human bronchial epithelial cells
Method in brief: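 The assay measures I-TAC levels by ELISA in human primary bronchial epithelial cell cultures 24 hours after chemical treatment. Values reflect signal increase over the DMSO baseline.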

[11] = read-out: Interleukin-8 (IL8), CXCL8 (gene 3576); assay: BSK_BE3C_IL8: BioMAP Diversity Plus: BE3C Assay for Interleukin-8 (IL8) Biomarker Activity (AID 2284280); settings: primary human bronchial epithelial cells
Method in brief: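 Measured at 24 h after treatment, IL-8 from human primary bronchial epithelial cells is determined by ELISA, and the response is modelled as increasing relative to DMSO negative control.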

[12] = read-out: Epidermal growth factor receptor (EGFR), EGFR (gene 1956); assay: BSK_BE3C_EGFR: BioMAP Diversity Plus: BE3C Assay for Epidermal growth factor receptor (EGFR) Biomarker Activity (AID 2284281); settings: primary human bronchial epithelial cells
Method in brief: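 Measured 24 h after dosing in primary human bronchial epithelial cultures, EGFR was read by ELISA; gain of signal over DMSO control defined activity.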

KRT18 (gene 3875) = assay: BSK_BE3C_Keratin818: BioMAP Diversity Plus: BE3C Assay for Keratin 818 Biomarker Activity (AID 2284282); settings: primary human bronchial epithelial cells
Method in brief: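 Keratin 8/18 levels, detected by ELISA, served as the endpoint after 24 h chemical exposure of primary human bronchial epithelial cells. Gain of signal relative to DMSO negative control defined activity.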

[13] = read-out: Matrix Metallopeptidase 9 (MMP9), MMP9 (gene 4318); assay: BSK_BE3C_MMP9: BioMAP Diversity Plus: BE3C Assay for Matrix Metallopeptidase 9 (MMP9) Biomarker Activity (AID 2284283); settings: primary human bronchial epithelial cells
Method in brief: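 ELISA read-out of MMP-9 after 24 h compound exposure of human lung bronchial epithelial primary cells (BE3C). Fit in gain direction vs DMSO negative control; total protein by SRB in parallel cultures flagged overt cytotoxicity.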

[14] = read-out: Plasminogen activator inhibitor-1 (PAI1), SERPINE1 (gene 5054); assay: BSK_CASM3C_PAI1: BioMAP Diversity Plus: CASM3C Assay for Plasminogen activator inhibitor-1 (PAI1) Biomarker Activity (AID 2284284); settings: primary human coronary artery smooth muscle cells;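 further: PAI-1 protein level measured by ELISA 24 h after dosing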
[15] = read-out: Monocyte Chemoattractant Protein-1 (MCP1), CCL2 (gene 6347); assay: BSK_hDFCGF_MCP1: BioMAP Diversity Plus: hDFCGF Assay for Monocyte Chemoattractant Protein-1 (MCP1) Biomarker Activity (AID 2284285); settings: primary human foreskin fibroblasts
Method in brief: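 MCP-1 ELISA readout was taken 24 hours after dosing primary human dermal fibroblasts in the hDFCGF system, with DMSO as baseline. Parallel sulforhodamine B staining of total protein tracked overt cytotoxicity.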

[16] = read-out: Intercellular Adhesion Molecule 1 (ICAM1), ICAM1 (gene 3383); assay: BSK_hDFCGF_ICAM1: BioMAP Diversity Plus: hDFCGF Assay for Intercellular Adhesion Molecule 1 (ICAM1) Biomarker Activity (AID 2284287); settings: primary human foreskin fibroblasts
Method in brief: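 ICAM-1 ELISA readout 24 h after dosing, DMSO as baseline, in human dermal foreskin fibroblast cultures. Cytotoxicity checked in parallel wells by SRB staining (0.1% SRB, 10% TCA fixation, 560 nm).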

[17] = read-out: TIMP metallopeptidase inhibitor 2 (TIMP2), TIMP2 (gene 7077); assay: BSK_hDFCGF_TIMP2: BioMAP Diversity Plus: hDFCGF Assay for TIMP metallopeptidase inhibitor 2 (TIMP2) Biomarker Activity (AID 2284289); settings: primary human foreskin fibroblasts
Method in brief: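 Primary human foreskin fibroblasts in the hDFCGF system, dosed for 24 h; TIMP-2 level measured by ELISA, fitted in the positive direction against DMSO; cytotoxicity checked in parallel by sulforhodamine B total protein staining.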

[18] = read-out: Thrombomodulin, THBD (gene 7056); assay: BSK_LPS_Thrombomodulin: BioMAP Diversity Plus: LPS Assay for Thrombomodulin Biomarker Activity (AID 2284296)
Method in brief: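 Thrombomodulin on the surface of LPS-activated endothelial/PBMC co-cultures was quantified by ELISA at 24 hours post-dosing, with DMSO as baseline. Parallel SRB total-protein staining flagged overt cytotoxicity.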

Measured: AC50

CCOP(=S)(OCC)SCS(=O)(=O)C(C)(C)C
inactive: [1] | [2] | Decorin, DCN (gene 1634) | [3] | [4] | [5]

O=[N+]([O-])c1cccc2ccccc12
inactive: [1] | [2] | Decorin, DCN (gene 1634) | [3] | [4] | [5]

CCOP(=O)(OCC)SCCSCC
inactive: [1] | [2] | Decorin, DCN (gene 1634) | [3] | [4] | [5]

CC(C)=CC1C(C(=O)OCc2cccc(Oc3ccccc3)c2)C1(C)C (stereo not given)
inactive: [1] | [2] | Decorin, DCN (gene 1634) | [3] | [4] | [5]

CC(C)(COCC1CO1)COCC1CO1 (stereo not given)
inactive: [1] | [2] | Decorin, DCN (gene 1634) | [3] | [4] | [5]

Cc1ccc(OP(=O)(Oc2ccc(C)cc2C)Oc2ccc(C)cc2C)c(C)c1
active: [4] 5.97 µM
inactive: [1] | [2] | Decorin, DCN (gene 1634) | [3] | [5]

O=S(=O)(c1ccc(Cl)cc1)c1cc(Cl)c(Cl)cc1Cl
active: [4] 20 µM
inactive: [1] | [2] | Decorin, DCN (gene 1634) | [3] | [5]

OCCCCO
not listed: [1] | [2] | Decorin, DCN (gene 1634) | [3] | [4] | [5]
inactive: all other assays above

N#CCCC(Br)(C#N)CBr (stereo not given)
active: [1] 26.4 µM | [3] 14.1 µM | [5] 20 µM
inactive: [2] | Decorin, DCN (gene 1634) | [4]

CC(C=O)Cc1ccc2c(c1)OCO2 (stereo not given)
inactive: [1] | [2] | Decorin, DCN (gene 1634) | [3] | [4] | [5]

CCOC(=O)CCN(SN(C)C(=O)Oc1cccc2c1OC(C)(C)C2)C(C)C
inactive: [1] | [2] | Decorin, DCN (gene 1634) | [3] | [4] | [5]

CCC(C)(C#N)N=NC(C)(C#N)CC (stereo not given)
inactive: [1] | [2] | Decorin, DCN (gene 1634) | [3] | [4] | [5]

OC(Cc1ccccc1Cl)(Cn1cncn1)C1(Cl)CC1 (stereo not given)
inactive: [1] | [2] | Decorin, DCN (gene 1634) | [3] | [4] | [5]

O=C1C=CC(=O)c2ccccc21
inactive: [2]
active: [1] 4.23 µM | Decorin, DCN (gene 1634) 1.33 µM | [3] 4.69 µM | [4] 10.1 µM | [5] 4.43 µM

Oc1cccc(-c2ccccc2)c1
active: [3] 31.1 µM | [4] 31.2 µM
inactive: [1] | [2] | Decorin, DCN (gene 1634) | [5]

[Cl][Sn]([c]1ccccc1)([c]1ccccc1)[c]1ccccc1
inactive: [2]
active: [1] 0.169 µM | Decorin, DCN (gene 1634) 0.167 µM | [3] 1.36 µM | [4] 0.423 µM | [5] 0.355 µM

O=c1oc2ccccc2c(O)c1C(CC(O)c1ccc(-c2ccc(Br)cc2)cc1)c1ccccc1 (stereo not given)
inactive: [4]
active: [1] 3.64 µM | [2] 19.1 µM | Decorin, DCN (gene 1634) 9.45 µM | [3] 9.02 µM | [5] 7.83 µM

CC1(C)[C@H](C(=O)O[C@H](C#N)c2cccc(Oc3ccccc3)c2)[C@@H]1/C=C(\Cl)C(F)(F)F
active: [1] 0.0141 µM | [4] 3.39 µM
inactive: [1] | [2] | Decorin, DCN (gene 1634) | [3] | [4] | [5]

Oc1ccc(Cc2ccc(O)cc2)cc1
inactive: [1] | [2] | Decorin, DCN (gene 1634) | [3] | [4] | [5]

O=C(Cc1ccccc1)OCCc1ccccc1
not listed: [1] | [2] | Decorin, DCN (gene 1634) | [3] | [4] | [5]
inactive: all other assays above

OC(Cc1ccccc1Cl)(Cn1[nH]cnc1=S)C1(Cl)CC1 (stereo not given)
inactive: Decorin, DCN (gene 1634) | [4] | [5]
active: [1] 34.5 µM | [2] 12.3 µM | [3] 32.2 µM

Cc1ccc2nc3sc(=O)sc3nc2c1
active: [2] 3.31 µM | Decorin, DCN (gene 1634) 5 µM | [4] 5 µM
inactive: [1] | [3] | [5]

CCCCOC(=O)COC(=O)c1ccccc1C(=O)OCCCC
inactive: [6] | [7] | [8] | [9] | [10] | [11] | [12] | KRT18 (gene 3875) | [13] | [14] | [15] | [16] | [17] | [18] inactive [primary human HUVEC with PBMC]

Cc1cccc(OP(=O)(Oc2cccc(C)c2)Oc2cccc(C)c2)c1
inactive: [2] | Decorin, DCN (gene 1634) | [3] | [4] | [5]
active: [1] 0.016 µM
